# Records with an inconclusive call do not appear. Entries that show only a call come without a potency. Values without a mark were called inactive. The source made the active and inactive calls. Calls come from the whole dose curve.
# Columns and labels:
# [1] = Primary qHTS for inhibitors of SARS-S pseudo-typed particle cell entry (AID 1479145); details: SARS-S pseudotyped particle cell entry, luciferase reporter; series mostly up to 57.1 µM; note: nearly all actives have a fitted effect of over 45% in size; note: potency is the fitted concentration of half-maximal effect
# [2] = Primary qHTS for Huh7 cytotoxicity: counterscreen for inhibitors of MERS-S pseudotyped particle cell entry (AID 1479147); details: cell viability read-out; series mostly up to 57.1 µM; note: potency is the fitted concentration of half-maximal effect
# [3] = Primary qHTS for inhibitors of MERS-S pseudo-typed particle cell entry (AID 1479149); details: MERS-S pseudotyped particle entry, luciferase; series mostly up to 57.1 µM; note: nearly all actives have a fitted effect of over 60% in size
# [4] = Primary qHTS for Vero E6 cytotoxicity: counterscreen for inhibitors of SARS-S pseudo-typed particle cell entry (AID 1479150); details: cell viability; series mostly up to 57.1 µM
compound,measurement,setting,value
OC1C(O)C(O)C(O)C(O)C1O (centres undefined),Potency,[1],inactive
same,Potency,[2],inactive
same,Potency,[3],inactive
same,Potency,[4],inactive
Nc1ccc(N=Nc2ccccc2)c(N)n1,Potency,[1],inactive
same,Potency,[2],inactive
same,Potency,[3],inactive
same,Potency,[4],inactive
Oc1cccc(-c2c3nc(c(-c4cccc(O)c4)c4ccc([nH]4)c(-c4cccc(O)c4)c4nc(c(-c5cccc(O)c5)c5ccc2[nH]5)CC4)C=C3)c1,Potency,[1],inactive
same,Potency,[2],inactive
same,Potency,[3],inactive
same,Potency,[4],inactive
C/C(=C(\CCOP(=O)(O)O)SC(=O)c1ccccc1)N(C=O)Cc1cnc(C)nc1N,outcome,[1],inactive [at 5.34 µM]
same,outcome,[2],inactive [at 5.34 µM]
same,outcome,[3],inactive [at 5.34 µM]
same,outcome,[4],inactive [at 5.34 µM]
CCCCCCCCCCCCCCCCCCNC(=O)OC1CCN(C(=O)OC[C@H](COC(=O)N(Cc2cccc[n+]2CC)C(=O)c2ccccc2OC)OC)CC1,Potency,[1],25.1 µM (active)
same,Potency,[2],inactive
CC1(C)O[C@@H]2C[C@H]3[C@@H]4C[C@H](F)C5=CC(=O)C=C[C@]5(C)[C@H]4[C@@H](O)C[C@]3(C)[C@]2(C(=O)CO)O1,Potency,[1],inactive
same,Potency,[2],inactive
same,Potency,[3],inactive
same,Potency,[4],inactive
C[C@@]12C(=O)OC(=O)[C@]1(C)C1CCC2O1,Potency,[1],14.1 µM (active)
same,Potency,[2],22.4 µM (active)
N#Cc1cc(NC(=O)C(=O)O)c(Cl)c(NC(=O)C(=O)O)c1,Potency,[1],inactive
same,Potency,[2],inactive
same,Potency,[3],inactive
same,Potency,[4],inactive
CNC(=O)Oc1ccc2c(c1)[C@]1(C)CCN(C)[C@@H]1N2C,Potency,[1],inactive
same,Potency,[2],inactive
same,Potency,[3],inactive
same,Potency,[4],inactive
CC(=O)Oc1ccc(C(c2ccc(OC(C)=O)cc2)c2ccccn2)cc1,Potency,[1],1.41 µM (active)
same,Potency,[2],inactive
same,Potency,[3],inactive
O=C(O)CCc1nc(-c2ccccc2)c(-c2ccccc2)o1,Potency,[1],inactive
same,Potency,[2],inactive
same,Potency,[3],inactive
same,Potency,[4],inactive
CCN(CC)C(=O)N1CCN(C)CC1,Potency,[1],inactive
same,Potency,[2],inactive
same,Potency,[3],inactive
same,Potency,[4],inactive
O=C(O)CCC(=O)Nc1ccc(S(=O)(=O)Nc2nccs2)cc1,Potency,[1],inactive
same,Potency,[2],inactive
same,Potency,[3],inactive
same,Potency,[4],inactive
[O-][n+]1ccccc1SSc1cccc[n+]1[O-],Potency,[1],inactive
CCOCC(O)COc1ccc(NC(=O)CC[S+](C)C)cc1 (centres undefined),Potency,[1],inactive
same,Potency,[2],inactive
same,Potency,[3],inactive
same,Potency,[4],inactive
COC(=O)C1=C(C)NC(COC(N)=O)=C(C(=O)OC(C)C)C1c1cccc(Cl)c1Cl (centres undefined),Potency,[1],inactive
same,Potency,[2],inactive
same,Potency,[3],inactive
same,Potency,[4],inactive
C[C@]1(Cn2ccnn2)[C@H](C(=O)O)N2C(=O)C[C@H]2S1(=O)=O,Potency,[1],inactive
same,Potency,[2],inactive
same,Potency,[3],inactive
same,Potency,[4],inactive
O=C1C(CCS(=O)c2ccccc2)C(=O)N(c2ccccc2)N1c1ccccc1 (centres undefined),Potency,[1],inactive
same,Potency,[2],inactive
same,Potency,[3],inactive
same,Potency,[4],inactive
CCCCC(=O)O[C@]1(C(=O)CO)[C@@H](C)C[C@H]2[C@@H]3CCC4=CC(=O)C=C[C@]4(C)[C@@]3(F)[C@@H](O)C[C@@]21C,Potency,[1],inactive
same,Potency,[2],inactive
same,Potency,[3],inactive
same,Potency,[4],inactive
CN(C)CCN(Cc1cccs1)c1ccccn1,Potency,[1],inactive
same,Potency,[2],inactive
same,Potency,[3],inactive
same,Potency,[4],inactive
CCCn1cnc2c1c(=O)n(CCCCC(C)=O)c(=O)n2C,Potency,[1],inactive
same,Potency,[2],inactive
same,Potency,[3],inactive
same,Potency,[4],inactive
CCOC(=O)[C@H](CCc1ccccc1)N[C@H]1CCc2ccccc2N(CC(=O)O)C1=O,Potency,[1],inactive
same,Potency,[2],inactive
same,Potency,[3],inactive
same,Potency,[4],inactive
CCN(CC)C(=O)C1CN2CCc3cc(OC)c(OC)cc3C2CC1OC(C)=O (centres undefined),Potency,[1],inactive
same,Potency,[2],inactive
same,Potency,[3],inactive
same,Potency,[4],inactive
C[C@H]1C[C@H]2[C@@H]3CCC4=CC(=O)C=C[C@]4(C)[C@@]3(Cl)[C@@H](O)C[C@]2(C)[C@@]1(O)C(=O)CO,Potency,[1],inactive
same,Potency,[2],inactive
same,Potency,[3],inactive
same,Potency,[4],inactive
CC1(C)O[C@@H]2C[C@H]3[C@@H]4CCC5=CC(=O)CC[C@]5(C)[C@@]4(F)[C@@H](O)C[C@]3(C)[C@]2(C(=O)CCl)O1,Potency,[1],inactive
same,Potency,[2],inactive
same,Potency,[3],inactive
same,Potency,[4],inactive
CCC(=O)O[C@]1(C(=O)SCF)[C@H](C)C[C@H]2[C@@H]3C[C@H](F)C4=CC(=O)C=C[C@]4(C)[C@@]3(F)[C@@H](O)C[C@@]21C,Potency,[1],inactive
same,Potency,[2],inactive
same,Potency,[3],inactive
same,Potency,[4],inactive
Cn1cnc2c1c(=O)[nH]c(=O)n2C,Potency,[1],inactive
same,Potency,[2],inactive
same,Potency,[3],inactive
same,Potency,[4],inactive
Cc1ccc(O)cc1,Potency,[1],inactive
same,Potency,[2],inactive
same,Potency,[3],inactive
same,Potency,[4],inactive
CC(C)(C)C(=O)OCOC(=O)[C@@H]1N2C(=O)[C@@H](NC(=O)[C@H](N)c3ccccc3)[C@H]2SC1(C)C,Potency,[1],inactive
same,Potency,[2],inactive
same,Potency,[3],inactive
same,Potency,[4],inactive
COc1cc(O)c(C(=O)c2ccccc2)cc1S(=O)(=O)O,Potency,[1],inactive
same,Potency,[2],inactive
same,Potency,[3],inactive
same,Potency,[4],inactive
CCOC(=O)c1cccc(N)c1,Potency,[1],inactive
same,Potency,[2],inactive
same,Potency,[3],inactive
same,Potency,[4],inactive
Cc1ncc(CSSCc2cnc(C)c(O)c2CO)c(CO)c1O,Potency,[1],inactive
same,Potency,[2],inactive
same,Potency,[3],inactive
same,Potency,[4],inactive
C#C[C@]1(O)CC[C@H]2[C@@H]3CCC4=CC(=O)CC[C@@H]4[C@H]3CC[C@@]21C,Potency,[1],inactive
same,Potency,[2],inactive
same,Potency,[3],inactive
same,Potency,[4],inactive

# Source: PubChem BioAssay (NCATS)
